Source: article PMC5540273 (PLoS ONE, 2017)

Tests used:
Conditions in all cases: concentration: 1 μM, replicates: in singlicate; n = 1
[1] = tested on: TYK2(JH2domain-pseudokinase)
TYRO3 = tested on: TYRO3
ULK1 = tested on: ULK1
ULK2 = tested on: ULK2
ULK3 = tested on: ULK3
VEGFR2 = tested on: T1, VEGFR2
T1 construct: gene KDR

VPS34 = tested on: T2, VPS34
T2 construct: gene PIK3C3

VRK2 = tested on: VRK2
WEE1 = tested on: WEE1
WEE2 = tested on: WEE2
WNK1 = tested on: WNK1
WNK2 = tested on: WNK2
WNK3 = tested on: WNK3
WNK4 = tested on: WNK4
YANK1 = tested on: T3, YANK1
T3 construct: gene STK32A

YANK2 = tested on: T4, YANK2
T4 construct: gene STK32B

YANK3 = tested on: T5, YANK3
T5 construct: gene STK32C

YES = tested on: T6, YES
T6 construct: gene YES1

YSK1 = tested on: T7, YSK1
T7 construct: gene STK25

YSK4 = tested on: T8, YSK4
T8 construct: gene MAP3K19
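Further: KINOMEscan kinase panel screen.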

Row | SMILES | %Inh [1] | %Inh (TYRO3) | %Inh (ULK1) | %Inh (ULK2) | %Inh (ULK3) | %Inh (VEGFR2) | %Inh (VPS34) | %Inh (VRK2) | %Inh (WEE1) | %Inh (WEE2) | %Inh (WNK1) | %Inh (WNK2) | %Inh (WNK3) | %Inh (WNK4) | %Inh (YANK1) | %Inh (YANK2) | %Inh (YANK3) | %Inh (YES) | %Inh (YSK1) | %Inh (YSK4)
1 | CC(C)c1nc(-c2cccc(NS(=O)(=O)c3c(F)cccc3F)c2F)c(-c2ccnc(Nc3ccc(N4CCOCC4)nc3)n2)s1 [GSK2008607] | 17% | 100% | 63% | 83% | 98.9% | 94.5% | 0% | 0% | 0% | 0% | 3% | 13% | 23% | 59% | 14% | 48% | 1% | 99.6% | 56% | 85%
2 | CCCCc1nn2ncccc2c1-c1ccnc(Nc2ccc(N3CCN(C)CC3)cc2)n1 [GW684941] | 93% | 1% | 23% | 6% | 17% | 94% | 15% | 50% | 4% | 9% | 11% | 31% | 54% | 56% | 78% | 74% | 25% | 81% | 0% | 57%
3 | CC(C)(C)c1ccc2nccc(Nc3cccc(O)c3)c2c1 [GW856795] | 32% | 0% | 0% | 19% | 0% | 50% | 52% | 100% | 0% | 13% | 0% | 0% | 40% | 0% | 0% | 0% | 0% | 5% | 0% | 0%
4 | Cc1occc1-c1ncc(OC[C@@H](N)Cc2c[nH]c3ccccc23)cc1-c1ccc2[nH]nc(C)c2c1.O=C(O)C(F)(F)F [GSK682037] | 0% | 0% | 4% | 0% | 3% | 7% | 3% | 78% | 5% | 8% | 11% | 7% | 0% | 0% | 96.5% | 95% | 94.5% | 38% | 17% | 99.5%
5 | Cn1cc(-c2ccc3c(c2)CCN3C(=O)Cc2cccc(Cl)c2)c2c(N)ncnc21 [GSK2606590] | 13% | 0% | 11% | 0% | 18% | 49% | 1% | 0% | 0% | 0% | 13% | 18% | 25% | 5% | 10% | 0% | 21% | 21% | 18% | 98.2%
6 | Cn1cc(-c2ccc3c(c2)CCN3C(=O)Cc2cccc(F)c2)c2c(N)ncnc21 [GSK2603358] | 64% | 0% | 14% | 0% | 27% | 75% | 0% | 23% | 0% | 0% | 13% | 0% | 48% | 59% | 0% | 0% | 4% | 22% | 31% | 98.2%
7 | NCCCC(NC(=O)c1cc(Br)c(-c2ccnc3[nH]ccc23)s1)c1ccccc1.O=C(O)C(F)(F)F.O=C(O)C(F)(F)F (stereo not shown) [GSK1287544] | 6% | 0% | 54% | 0% | 13% | 3% | 28% | 0% | 2% | 4% | 30% | 0% | 11% | 8% | 0% | 0% | 0% | 0% | 0% | 95.2%
8 | COc1ccc(Nc2nccc(NCCNC(=O)c3cc4ccccc4s3)n2)cc1 [GSK1379896] | 0% | 11% | 14% | 0% | 0% | 0% | 18% | 17% | 14% | 0% | 6% | 55% | 10% | 29% | 12% | 0% | 0% | 5% | 0% | 0%
9 | Nc1ncc(-c2ccc3nccc(-c4ccncc4)c3c2)cc1S(=O)(=O)N1CCOCC1 [GSK1627798] | 21% | 0% | 0% | 0% | 6% | 0% | 93.3% | 0% | 0% | 3% | 0% | 0% | 4% | 9% | 4% | 0% | 22% | 0% | 0% | 88%
10 | COc1cc(Nc2nccc(N3CCC(NC(=O)Nc4cccc(C(C)=O)c4)C3)n2)cc(OC)c1OC (stereo not shown) [GSK1379753] | 19% | 0% | 18% | 0% | 78% | 0% | 0% | 0% | 6% | 0% | 0% | 65% | 59% | 41% | 14% | 0% | 0% | 12% | 2% | 75%
11 | O=C(Nc1n[nH]c2nc(-c3ccc(O)cc3)ccc12)C1CC1 [SB-710363] | 0% | 0% | 2% | 21% | 29% | 26% | 0% | 0% | 0% | 1% | 32% | 0% | 0% | 70% | 0% | 0% | 0% | 0% | 0% | 92.2%
12 | CC(=O)Nc1nc2cnc(Nc3cc(NC(=O)c4cccc(C5(C#N)CC5)c4Cl)ccc3C)nc2s1 | 0% | 15% | 0% | 6% | 0% | 40% | 22% | 0% | 0% | 32% | 0% | 0% | 0% | 0% | 0% | 12% | 25% | 82% | 0% | 0%
13 | Nc1ncnc2c1nc(-c1ccccc1)n2-c1ccccc1 [SKF-97293] | 54% | 9% | 51% | 35% | 50% | 23% | 44% | 36% | 4% | 0% | 47% | 5% | 48% | 28% | 3% | 21% | 0% | 0% | 4% | 54%
14 | COc1cccc(C2=C(Nc3ccc(Cl)c(C(=O)O)c3)C(=O)NC2=O)c1 [SB-390769] | 100% | 0% | 100% | 100% | 100% | 0% | 0% | 31% | 14% | 0% | 100% | 8% | 100% | 43% | 100% | 7% | 0% | 8% | 0% | 100%
15 | COc1cc(Nc2ncc3c(C)nc(-c4cc5ccccc5[nH]4)n3n2)cc(OC)c1OC [GW869516] | 82% | 32% | 48% | 51% | 20% | 0% | 0% | 0% | 36% | 85% | 0% | 0% | 0% | 0% | 0% | 0% | 0% | 47% | 0% | 0%
16 | O=c1[nH]cc(-c2ccc(N3CCOCC3)cc2)c2sc(-c3cn[nH]c3)cc12 [GSK2276055] | 64% | 0% | 0% | 0% | 9% | 17% | 0% | 0% | 4% | 0% | 7% | 1% | 8% | 0% | 8% | 0% | 16% | 0% | 26% | 98.1%
17 | CN(C)S(=O)(=O)c1cc(-c2ccc3nccc(-c4cccc(S(N)(=O)=O)c4)c3c2)cnc1N [GSK1669921] | 23% | 0% | 8% | 0% | 6% | 29% | 92.7% | 7% | 9% | 17% | 0% | 0% | 0% | 0% | 31% | 0% | 2% | 1% | 0% | 93.3%
18 | Cc1cccc(NC(=O)Nc2ccc(Oc3ncnc4ccn(C)c34)cc2)c1 | 0% | 0% | 0% | 0% | 2% | 99.7% | 0% | 0% | 0% | 0% | 0% | 0% | 0% | 0% | 0% | 0% | 31% | 0% | 0% | 97.1%
19 | CCc1ccc(-c2ccc3c(c2)-c2c(cnn2C)S(=O)(=O)N3C)cc1 | 0% | 5% | 0% | 0% | 0% | 14% | 45% | 7% | 0% | 0% | 0% | 5% | 0% | 0% | 1% | 0% | 0% | 0% | 7% | 7%
20 | c1ccc(-c2cnc3nccnn23)cc1 [AH20685] | 3% | 0% | 5% | 0% | 0% | 0% | 0% | 0% | 33% | 0% | 0% | 2% | 1% | 0% | 6% | 0% | 0% | 0% | 0% | 0%
